An excerpt weighted towards active compounds, which were near 19% of everything screened.
IL-1B inflam inh: inhibitors of inflammasome signaling (IL-1 beta secretion); THP-1 LPS/ATP IL-1B secretion, AlphaLISA, 16 h; active compounds read low; activity change, % at 57.5 µM; hit rate 4.7% among 360,000; in the data active = activity change below about -50%; inconclusive = mostly about -30% to -49%
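Secreted IL-1B measured by AlphaLISA bead assay after 16 h compound exposure of THP-1 cells; compounds (final up to 57.5 uM) added 1 h before LPS (250 ng/mL) and ATP (1.25 mM) stimulation; lower signal means less secretion.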
DT40 TDP1 no CPT: qHTS for Inhibitors of human tyrosyl-DNA phosphodiesterase 1 (TDP1): qHTS in cells in absence of CPT; hit rate 15% among 420,000; DT40 Tdp1-/- hTDP1 cells, no CPT, ATP luminescence, 48 h; AID 686978, 2013; Potency, µM (top dose mostly 46.2 µM), usual class: inhibitors; also: nearly all actives have a fitted effect of over 55% in size
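Camptothecin absent (DMSO only). Human TDP1-complemented DT40 knockout cells, 400 cells/well, 37 °C for minimum 48 hr; ATP measured via CellTiter-Glo, 30 min dark incubation, luminescence.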
DT40 TDP1 CPT: DT40-hTDP1 cell growth loss with CPT; chicken DT40 Tdp1-/-;hTDP1 cells + 20 nM CPT, ATP luminescence, 48 h; Potency, µM (doses to about 46.2 µM), usual class: inhibitors; hit rate 12% among 420,000; AID 686979; also: nearly all actives have a fitted effect of over 55% in size
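Chicken DT40 Tdp1-/- cells complemented with human TDP1, 400 cells/well, exposed to compounds plus 20 nM camptothecin for at least 48 h at 37 C; viability read as ATP content by CellTiter-Glo luminescence.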
SW480 rerep: induces DNA re-replication in SW480 colon adenocarcinoma cells. Potency, µM (doses to about 46.1 µM), actives largely listed as activators. hit rate 1.8% among 340,000. SW480 DNA re-replication, Hoechst DNA content imaging, 48 h. AID 624297; also: nearly all actives have a fitted effect of over 55% in size
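Image-based DNA-content assay: after two days of treatment, nuclei were labelled with the DNA dye Hoechst and imaged, and hits were compounds raising the count of nuclei showing high fluorescence intensity.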
MCF10A rerep: DNA re-replication induction in MCF 10a cells | MCF 10A DNA re-replication, Hoechst nuclear intensity, 48 h | hit rate 2.9% among 350,000 | Potency, µM (titrated, usually from 46.1 µM), actives largely listed as activators | AID 624296; also: nearly all actives have a fitted effect of over 50% in size
BCR signal inh: chronic active BCR signaling inhibition; ABC-DLBCL IkBa-CBG/CBR reporter, luminescence ratio, 4 h; Potency, µM (series often up to 46.1 µM), most hits filed as inhibitors; hit rate 0.05% among 340,000; active = well fitted inhibition curve with a large enough effect in the signal ratio, with a control signal flat, not every such curve was filed as active; inconclusive = small, poorly fitted or top-dose-only effect, or effect the other way, or a change in a side signal; the % refers to the signal ratio
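TMD8 ABC-DLBCL cells carrying doxycycline-inducible green luciferase fused to IkappaBalpha plus unfused red luciferase were exposed to compounds (up to 46 uM) for 4 hrs at 37C. Activity came from the overlap-corrected green/red luminescence ratio.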
Of the large screens only hits and unclear results are named; the others gave an inactive call. Unless noted, calls follow the shape of the dose curve; as a rule, active = well fitted curve in the direction sought with a large enough effect; inconclusive = small, poorly fitted or top-dose-only effect, or another doubt; inactive = no such curve, though single readings can be large; an effect the other way counts as inactive or inconclusive.

COc1ccccc1N1CCN(C(=O)C2CCN(S(=O)(=O)c3cccc4nonc34)CC2)CC1	DT40 TDP1 no CPT inconclusive, DT40 TDP1 CPT inconclusive (no result: IL-1B inflam inh, SW480 rerep, MCF10A rerep)
CCCCOCCCNC(=O)CN1C(=O)c2ccccc2C1=O	MCF10A rerep 3.66µM
C[C@@H]1CCCCO[C@@H](CN(C)Cc2ccncc2)[C@@H](C)CN([C@H](C)CO)C(=O)c2cc(NC(=O)c3ccccc3)ccc2O1	DT40 TDP1 no CPT inconclusive (no result: SW480 rerep, MCF10A rerep, BCR signal inh)
Cc1noc(C)c1C(=O)N1CCN(c2ccc(OCc3ccccc3)cc2)CC1	DT40 TDP1 no CPT 16µM, DT40 TDP1 CPT 15µM, MCF10A rerep inconclusive
C[C@@H](NC(=O)[C@@H]1CCCN1C(=O)[C@@H]1CCCN1C(=O)c1ccc(Cl)cc1)c1ccccc1	DT40 TDP1 no CPT inconclusive, DT40 TDP1 CPT inconclusive (no result: SW480 rerep, MCF10A rerep, BCR signal inh)
COc1ccc(-c2csc(NC(=O)c3ccoc3C)n2)cc1	DT40 TDP1 no CPT 12µM, BCR signal inh inconclusive
COC(=O)c1ccc(C2c3[nH]c4ccccc4c3C[C@H]3C(=O)N(C)CC(=O)N23)cc1 (some centres undefined)	SW480 rerep inconclusive
O=S(=O)(Cc1nnnn1-c1ccccc1)c1ccc(Cl)cc1	none
C[C@H]1CN([C@@H](C)CO)S(=O)(=O)c2ccc(Br)cc2O[C@@H]1CN(C)C(=O)C1CCOCC1	DT40 TDP1 no CPT inconclusive (no result: SW480 rerep, MCF10A rerep, BCR signal inh)
CC(C)(C)OC(=O)n1cccc1/C=C1\c2ccccc2C(=O)N1c1ccccc1	DT40 TDP1 no CPT inconclusive, DT40 TDP1 CPT 20.6µM, SW480 rerep inconclusive, MCF10A rerep inconclusive (no result: BCR signal inh)
CN(CC(=O)Nc1ccc(N2CCOCC2)cc1)CC(=O)Nc1ccc(Cl)cc1[N+](=O)[O-]	DT40 TDP1 no CPT 25.9µM, DT40 TDP1 CPT inconclusive
O=C1c2ccccc2C(c2nnnn2Cc2ccccc2)N1Cc1ccco1 (centres undefined)	none (no result: SW480 rerep, MCF10A rerep, BCR signal inh)
Cc1ccccc1Cn1c(COc2ccc(Cl)cc2)nc2ccccc21	DT40 TDP1 no CPT 13µM, DT40 TDP1 CPT inconclusive (no result: IL-1B inflam inh, SW480 rerep, MCF10A rerep, BCR signal inh)
CC(=O)OC(COC1C[C@@H]2CC[C@@]1(C)C2(C)C)C[N+]1(C)CCCCC1 (some centres undefined)	DT40 TDP1 no CPT 18.4µM, DT40 TDP1 CPT inconclusive
O=C(O)CCCN1C(=O)/C(=C/C=C/c2ccco2)SC1=S	IL-1B inflam inh inconclusive, DT40 TDP1 no CPT inconclusive, BCR signal inh inconclusive
Cc1cc(C(=O)CN2C(=O)NC(CCS(C)(=O)=O)C2=O)c(C)n1C1CC1 (centres undefined)	DT40 TDP1 no CPT 5.8µM, DT40 TDP1 CPT 18µM
COc1ccc(N2CCN(C(=O)CNC(=O)c3cccc(Br)c3)CC2)cc1	DT40 TDP1 no CPT 15µM, DT40 TDP1 CPT inconclusive
Cc1ccccc1NC(=O)N(O)C1(C#N)CCCCC1	none (no result: BCR signal inh)
CN(c1ccccc1)S(=O)(=O)c1cccc(NC(=O)CCNC(=O)c2ccc(Cl)cc2)c1	DT40 TDP1 no CPT inconclusive, DT40 TDP1 CPT 23.1µM, BCR signal inh inconclusive
CCCCOc1ccc(C(O)(CC)CCN2CCOCC2)cc1 (centres undefined)	IL-1B inflam inh inconclusive
COc1ccc(N2CCN(C(=O)CCCC(=O)c3ccccc3)CC2)cc1	DT40 TDP1 no CPT inconclusive, DT40 TDP1 CPT 21µM
CC(C)N(Cc1ccccc1)S(=O)(=O)c1ccc2c(c1)NC(=O)CO2	none
Cc1ccc(S(=O)(=O)c2nnn3c2nc(N2CCOCC2)c2ccccc23)cc1C	IL-1B inflam inh -66
COc1ccc(NS(=O)(=O)c2ccc3c(c2)n(C)c(=O)n3C)cc1	IL-1B inflam inh -70.4, MCF10A rerep 5.8µM
NC(=O)c1ccc[n+](CC(=O)c2cccc([N+](=O)[O-])c2)c1	none
Cc1ccccc1N1CC(C(=O)Nc2ccc(S(=O)(=O)N3CCOCC3)cc2)CC1=O (centres undefined)	none
CCCc1ccc(OC(=O)CSc2nnc(-c3cccs3)o2)cc1	none (no result: IL-1B inflam inh, SW480 rerep, MCF10A rerep, BCR signal inh)
COc1ccc2c(c1)c1c(c(=O)n(-c3cccc(C)c3)c(=O)n1CC(=O)NCCC1=CCCCC1)n2C	none (no result: IL-1B inflam inh, SW480 rerep, MCF10A rerep, BCR signal inh)
COC(=O)C1CCN(Cc2ccc3c(c2)CN(C(=O)C2Cc4ccccc4O2)CCO3)CC1 (centres undefined)	none (no result: IL-1B inflam inh, SW480 rerep, MCF10A rerep, BCR signal inh)
CC(=O)N1CCN(C2=NC(=O)/C(=C/c3ccc(OS(=O)(=O)c4ccccc4)cc3)S2)CC1	DT40 TDP1 no CPT inconclusive, DT40 TDP1 CPT 20.6µM
OCc1ccccc1SSc1ccccc1CO	IL-1B inflam inh -99, DT40 TDP1 no CPT 3.3µM, DT40 TDP1 CPT 2.3µM, SW480 rerep inconclusive, MCF10A rerep 18µM (no result: BCR signal inh)
Cc1ccc(Cl)cc1N1CCN(C(=O)C2CCN(S(=O)(=O)c3cccc4nonc34)CC2)CC1	DT40 TDP1 no CPT 7.3µM, DT40 TDP1 CPT 12µM (no result: IL-1B inflam inh, SW480 rerep, MCF10A rerep, BCR signal inh)
COc1ccccc1NS(=O)(=O)c1ccc(C)c(C(=O)N2CCN(c3ccc(O)cc3)CC2)c1	DT40 TDP1 no CPT 13µM, DT40 TDP1 CPT 15µM, SW480 rerep inconclusive, BCR signal inh inconclusive
CCN(Cc1ccccc1)CC(O)COC(c1ccc(OC)cc1)c1ccc(OC)cc1 (centres undefined)	DT40 TDP1 no CPT 21µM, DT40 TDP1 CPT 21µM, SW480 rerep inconclusive
Cc1nn(-c2ccccc2)c(-n2cccc2)c1C(=O)NCCc1ccc(Cl)cc1	DT40 TDP1 no CPT inconclusive, DT40 TDP1 CPT 20.6µM (no result: IL-1B inflam inh, SW480 rerep, MCF10A rerep, BCR signal inh)
Nc1ncnc2c1ncn2[C@@H]1O[C@H](CNC(=O)[C@@H](N)Cc2ccc(C(=O)c3ccccc3)cc2)[C@@H](O)[C@H]1O	none (no result: SW480 rerep, MCF10A rerep, BCR signal inh)
Cc1ccc2c(c1)NC(=O)[C@@]1(C)[C@@H](c3ccccc3)[C@H]3COc4ccccc4[C@@H]3N1C2=O	IL-1B inflam inh inconclusive, DT40 TDP1 no CPT inconclusive, DT40 TDP1 CPT inconclusive, BCR signal inh inconclusive
COc1cccc(CNC(=O)c2c(O)nc3ccccn3c2=O)c1	DT40 TDP1 no CPT inconclusive (no result: IL-1B inflam inh, SW480 rerep, MCF10A rerep, BCR signal inh)
Cc1cc(S(=O)(=O)NCC(c2ccc(N(C)C)cc2)N2CCOCC2)ccc1F (centres undefined)	none (no result: IL-1B inflam inh, SW480 rerep, MCF10A rerep, BCR signal inh)
CC(Sc1nnc(Cc2ccccc2)n1C)C(=O)NC1CC1 (centres undefined)	none

Screening results from PubChem.
